# Compound activity: PubChem BioAssay, National Center for Advancing Translational Sciences (NCATS)
# HCMV antiviral: inhibitors of human cytomegalovirus; actives 4.5% (n = 410,000); HFF cells, HCMV-luciferase reporter, 72 h; hits give low values; AID 1259415; activity change, negative = inhibition, % at 57.5 µM; in the data active = activity change below about -60%; inconclusive = no clear call, values can overlap the other calls; inactive = above about -39%; note: % is set by controls: 0 for no effect and ±100 for the full control effect
#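 Luciferase read-out from HCMV-luciferase-infected HFFs (MOI 1 PFU/cell) 72 h post infection at 37C; compounds added after 16 h cell attachment; activity normalized between buffer-only basal and Salinomycin (10uM) inhibitor controls.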
# HCV inh: blocks hepatitis C virus | Huh7.5.1 HCVcc-Cre infection, luciferase reporter, 44 h | Potency, µM (titrated, usually from 41.8 µM), for inactives: at the top dose activity change, negative = inhibition, most hits filed as inhibitors | actives 3.4% (n = 340,000) | AID 651820; note: potency is the fitted concentration of half-maximal effect; % is set by controls: 0 for no effect and ±100 for the full control effect
#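 After 44 h co-culture of compound, cells and HCVcc-Cre (~0.5 moi), substrate is added for 15 min at room temperature and luciferase measured over 15 sec. Cells were seeded at 1,000/well and pre-cultured 4 h.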
# Pf growth 48h: inhibits P. falciparum growth in the first generation, 48 h. P. falciparum luciferase growth in erythrocytes, 48 h. Potency, µM (highest dose often 28.7 µM), inactives show top-dose activity change, negative = inhibition, actives largely listed as inhibitors. actives 5.9% (n = 310,000). AID 504832; note: potency is the fitted concentration of half-maximal effect; % is set by controls: 0 for no effect and ±100 for the full control effect
#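 Read-out is firefly luciferase luminescence from an integrated reporter in P. falciparum, so falling signal marks reduced parasite growth. Infected erythrocytes were at 2% hematocrit and 0.1% parasitemia (final) in Albumax-supplemented RPMI 1640.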
# Shiga toxin inh: Shiga toxin inhibition. Vero cells, Shiga toxin protein synthesis inhibition reporter. inhibition, % at 38.7 µM. actives 9.2% (n = 290,000). AID 2315; in the data active = inhibition mostly above about 28%, no sharp cut-off; inactive = mostly below about 43%; note: 0% is about no effect
# Pf growth 96h: inhibits malaria parasite growth, 96 h | AID 504834 | P. falciparum luciferase reporter growth, 96 h | Potency, µM (doses to about 28.7 µM), inactives show at the highest dose activity change, negative = inhibition, most hits filed as inhibitors | actives 6.9% (n = 320,000); note: potency is the fitted concentration of half-maximal effect; % is set by controls: 0 for no effect and ±100 for the full control effect
#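 Luminescence readout: decreased luciferase signal marks inhibited growth of reporter-expressing P. falciparum in infected red cells (2% hematocrit, 0.05% parasitemia final), exposed to compound two generations (96 h, 37 C, 5% CO2).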
# CHX counter: affects cycloheximide protein synthesis inhibition readout, counter-screen | max response, % | cell reporter, cycloheximide protein synthesis inhibition counterscreen | actives 12% (n = 300,000); in the data active = max response mostly above about 13%, no sharp cut-off; inactive = mostly below about 14%; note: read at 38.3 µM for the half of the compounds with a filed dose; 0% is about no effect
# Numbers without * were called inactive; i = inactive; ? = inconclusive; · = not tested or not shown; + = active, no number; [ ] = dose if it differs, or a comment. The list is not random: actives were taken first. Their share in the collection is about 21%. Unless noted, calls come from the whole dose curve; as a rule, active = well fitted inhibition curve with a large enough effect; inconclusive = small, poorly fitted or top-dose-only effect, or another doubt; inactive = no such curve, though single readings can be large or run the other way.
SMILES,HCMV antiviral,HCV inh,Pf growth 48h,Shiga toxin inh,Pf growth 96h,CHX counter
COc1cc(O)sc1C=Nc1ccc(Cl)cc1Cl,-11,1%,32%,12,0%,14
COc1cccc(N2CCN(C(=O)c3ccc(CS(=O)c4ccccc4Cl)o3)CC2)c1 (stereo not drawn),-96*,?,?,-5,-17%,-12
CC(C)Cn1c(N)c(C(=O)CSc2ncccn2)c(=O)n(C)c1=O,-36,2%,21%,·,2%,·
Cc1cc2nc(-c3ccc[nH]c3=O)n(Cc3ccccc3F)c2cc1C,40,17%,13%,43*,50%,38*
CN(C)S(=O)(=O)N(CC(=O)N1CCN(Cc2ccccc2)CC1)c1ccccc1,-6,1%,-2%,6,14%,1
COc1ccc(-c2c(C)nn3c(N4CCOCC4)cc(C)nc23)cc1OC,11,-30%,?,-4,?,-1
CCOC(=O)c1ccc(N=C2C(=S)N(c3ccc(C(=O)OCC)cc3)C(=N)N2/N=C/c2ccccc2)cc1,-2,?,?,33*,10µM*,12
CCOc1ccc(CCN2C(=O)C(=O)N([C@@H](CC(C)C)CN3CCC[C@@H]3CN3C(=O)C(=O)NC[C@@H]3CC(C)C)C[C@@H]2Cc2ccccc2)cc1,-14,·,·,·,·,·
CCOC(=O)C1=C(CN2CCN(CC)CC2)NC(=O)NC1c1ccc(Cl)cc1 (stereo not drawn),-14,·,·,·,·,·
CC1CCc2sc(C(=O)NNC(=S)NC3CC3)cc2C1 (stereo not drawn),33,2%,51%,24,20%,21*
O=C(CSc1nc2ccccc2c(=O)n1-c1ccc(F)cc1)Nc1ccc2c(c1)CCC2,-68*,?,9.3µM*,16,9.3µM*,11
O=C(NCCCc1nc2ccccc2[nH]1)c1ccc(F)cc1,16,16%,13%,-3,10µM*,4
CNC(=O)c1ccc(NC(=O)/C=C/c2cccc(F)c2)cc1,13,-8%,38%,64,27%,27*
C=C(C)Cn1c(C)cc(C)c(S(=O)(=O)c2ccc(C)cc2)c1=O,?,-5%,?,-6,-13%,-2
CCCOc1cccc(-c2nn(-c3ccccc3)cc2/C=C(\C#N)C(=O)NCCCn2ccnc2)c1,-19,?,2.1µM*,-2,10µM*,-4
CCOc1ccc(-c2c(C)nn3c(C)c(C(=O)Nc4cccc(Cl)c4C)cnc23)cc1OCC,-15,·,·,·,·,·
CCN1CCN(Cc2ccc(OCc3ccccc3)cc2)CC1,-18,?,119%,+,?,50*
Cn1c(N)c(C(=O)COC(=O)Cc2ccsc2)c(=O)n(C)c1=O,-10,6%,20%,8,10µM*,-2
COc1ccc(NCc2cc3cc4c(cc3n(CC(=O)Nc3ccccc3)c2=O)OCO4)cc1,72,·,·,·,·,·
O=C(c1ccc([N+](=O)[O-])o1)N1CCc2ccccc21,1,?,?,38*,?,14*
Cc1ccc2nc3[nH]c(=O)[nH]c(=O)c3c(N)c2c1,38,-1%,·,·,·,·
CCOc1ccc(Nc2nc3ccccc3n3nnnc23)cc1,-19,13%,·,100*,?,59*
COc1ccc2[nH]c3c(c2c1)CCN1C(=O)C(CC(=O)NCC24CC5CC(CC(C5)C2)C4)C[C@H](C(=O)N(C(C)C)C(C)C)[C@@]31C (stereo partly drawn),-13,?,·,·,·,·
CC(=O)Nc1ccc2nc3ccccc3nc2c1,-24,1%,169%,91*,219%,52*
Cc1ccc(NC(=S)N/C(=N/S(=O)(=O)c2ccccc2)c2ccccc2)cc1,-17,-27%,183%,90*,·,49*
SMILES,HCMV antiviral,HCV inh,Pf growth 48h,Shiga toxin inh,Pf growth 96h,CHX counter
CCOC(=O)C1CCCN(C(=S)NC(=O)/C=C/c2ccc(F)cc2)C1 (stereo not drawn),-82*,-15%,?,-4,1%,19
COc1ccc(C(CNC(=O)c2cc(S(=O)(=O)NCc3ccco3)ccc2C)N(C)C)cc1 (stereo not drawn),0,-15%,·,·,·,·
Cc1cc(C)nc(/N=C(\N)Nc2ccc(-c3ccccc3)cc2)n1,?,11µM*,?,-21,?,8
O=C(/C=C/c1cc(Br)ccc1F)Nc1cccnc1,25,-15%,3%,39*,20%,26*
O=C(CN1CCCCCC1)Nc1ccc(Br)cn1,?,-13%,-9%,26,94%,15*
COc1ccc(OC)c(-n2nnnc2SCC(=O)Nc2ccc(C(=O)N3CCCCC3)cc2)c1,-64*,-24%,?,25,12µM*,-2
CC(=O)SC1CC(=O)N(c2c(C)cccc2C)C1=O (stereo not drawn),-16,22%,1.9µM*,-3,13%,-5
Cc1nc(-c2ccc(C(=O)Nc3cc(S(N)(=O)=O)ccc3C)cc2)cs1,-11,-7%,-16%,56*,?,14*
CC(C)c1nnc(NC(=O)CSc2nc3ccccc3[nH]2)s1,-36,-1%,-6%,9,9%,8
COc1ccc(/C=C2/CC/C(=C\c3ccc(OC)c(OC)c3OC)C2=O)c(OC)c1OC,15,?,?,-4,29%,-2
CCOC(=O)c1c(S(=O)(=O)NCC(=O)Nc2ccc(F)cc2F)c(C)n(C)c1C,0,20%,0%,2,?,2
CCC(=Nc1ccccc1OC)C1=C(O)CC(c2ccccc2)CC1=O (stereo not drawn),-31,0%,-23%,21,0.41µM*,-10
Cc1ccc(C)c(NS(=O)(=O)c2cc3c4c(c2)C(C)C(=O)N4CCC3)c1 (stereo not drawn),9,·,·,·,·,·
CC(Oc1ccc2ccc(=O)oc2c1)C(=O)NC1CCN(Cc2ccccc2)CC1 (stereo not drawn),4,-2%,?,10,18%,9
Cc1ccc(CSc2nnc(-c3ccncc3)n2N)cc1,?,15%,3%,18,-14%,8
CCCNC(=O)N1CC(=O)N2[C@H](CO)[C@@H](c3ccc(Br)cc3)[C@@H]2C1,8,·,·,·,·,·
Cc1ccc(C)c(N2CCN(C(=O)CC3Sc4ccccc4NC3=O)CC2)c1 (stereo not drawn),-26,10µM*,?,-36,?,-3
O=C(CSc1ccc2ccccc2n1)c1ccc2c(c1)OCO2,43,-21%,·,104*,115%,53*
COCCNc1cc(N)c([N+](=O)[O-])cc1[N+](=O)[O-],-9,-18%,8%,9,36%,11
Cc1nc(N)sc1-c1csc(Nc2ccccn2)n1,9,-24%,86%,122*,22%,34*
O=C(CC[C@H]1O[C@@H](n2ccc(=O)[nH]c2=O)[C@H](O)[C@@H]1O)N[C@H](Cc1ccccc1)C(=O)NCc1ccc2c(c1)OCO2,-12,·,·,·,·,·
Cc1nc2ccc(OC(=O)c3ccccc3)cc2s1,57,15%,-14%,19,-11%,13*
CSc1ccc(/C=N/n2c(COc3ccccc3)n[nH]c2=S)cc1,11,7%,-15%,-12,14%,2
Cc1ccc(N2CC(NC(=O)c3cccs3)CC2=O)cc1C (stereo not drawn),-14,·,·,·,·,·
